A selection: hits, their analogues and other compounds. The true share with any hit is near 3.2%.
USP2a block: blocks human ubiquitin-specific protease USP2a. O75604. USP2 core, Ub-CHOP2 coupled fluorogenic reporter, 485/531. Potency, µM (doses to about 38.3 µM), usual class: inhibitors. hit rate 0.01% among 330,000. AID 463254
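Deubiquitinase activity read as fluorescence (485/531 nm) after Ub-CHOP2 cleavage activates the enterokinase reporter on its substrate; USP2 core 10nM, Ub-CHOP2 and substrate 25nM each, 30min compound preincubation then 60min RT; data normalized to NEM, curves fitted.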
Coupling enz: counter-screen for Giardia aldolase inhibitors: coupling enzyme system; coupling enzyme system counterscreen, AmpLite Red fluorescence; activity change, negative = inhibition, % at 58.2 µM, hits read low; AID 2472; hit rate 0.67% among 290,000; in the data active means activity change below about -30%
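Coupling enzymes only (glyceraldehyde-3-phosphate) + compound, at 57.5 uM final, 10 min RT; add substrate/coupling/AmpLite Red mix, 20 min RT; fluorescence ex 525/em 598 nm. Actives flag coupling-system interference.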
USP1-UAF1 inh: blocks the human USP1/UAF1 deubiquitinase complex; O94782; recombinant USP1/UAF1, Ub-Rhodamine cleavage fluorescence; Potency, µM (titrated, usually from 57.1 µM), actives largely listed as inhibitors; hit rate 0.23% among 390,000; further: nearly all actives have a fitted effect of over 60% in size
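High-throughput fluorogenic screen: 1nM USP1/UAF1 complex, Ub-Rho substrate 150nM final, 50mM HEPES pH 7.8 with 0.5mM EDTA, 0.1 mg/ml BSA, 1mM TCEP and 0.01% Tween-20.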
VDR inhibitor: blocks the human vitamin D receptor; P11473; VDR-SRC2-3 peptide fluorescence polarization, 2 h; Potency, µM, hits mostly inhibitors; hit rate 0.93% among 400,000; AID 504847
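VDR–SRC2-3 interaction, FP format. Cmpds 23 nl via pintool, brief spin, 2 h ambient incubation.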
GALK inh: blocks human galactokinase activity; AID 1868; Potency, µM (doses to about 57.5 µM), hits mostly inhibitors; Purified GALK, Kinase-Glo residual ATP luminescence; hit rate 0.007% among 270,000
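ATP-depletion format; final 35 uM ATP, 100 uM D-galactose, 5 nM enzyme; pH 8.0 HEPES/Mg2+ buffer; 60 min RT; luminescence read 10 min after detection reagent.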
PLK1 PBD inh: PLK1 (human) polo-box domain binding inhibition. Plk1 PBD binding of FITC phosphopeptide, fluorescence polarization. P53350. hit rate 2.8% among 360,000. Potency, µM, usual class: inhibitors; further: series mostly up to about 57 µM; nearly all actives have a fitted effect of over 65% in size
TbPYK confirm: Trypanosoma brucei pyruvate kinase inhibition, cherry-pick confirmation; hit rate 67% among 890; Potency, µM (doses to about 76.9 µM), most hits filed as inhibitors; recombinant TbPYK, Kinase-Glo ATP luminescence; shares compounds with PLK1 PBD inh; further: nearly all actives have a fitted effect of over 70% in size
TbPYK ADP-Glo: orthogonal confirmation of Trypanosoma brucei pyruvate kinase inhibitors; shares compounds with PLK1 PBD inh; recombinant TbPYK, ADP-Glo luminescence, 60 min; Potency, µM (highest dose often 76.9 µM), hits mostly inhibitors; hit rate 62% among 890; AID 720584; further: nearly all actives have a fitted effect of over 75% in size
Hits are given with their value; i = inactive; ? = inconclusive; nt = no result shown. Unless noted, the call rests on the fitted dose curve; in most records, active means well fitted curve in the direction sought with a large enough effect; inconclusive means small, poorly fitted or top-dose-only effect, or another doubt; inactive means no such curve, though single readings can be large; an effect the other way counts as inactive or inconclusive.

SMILES | USP2a block | Coupling enz | USP1-UAF1 inh | VDR inhibitor | GALK inh | PLK1 PBD inh | TbPYK confirm | TbPYK ADP-Glo
O=C(Cc1ccccc1)NC(Cc1ccc(Cl)cc1)C(=O)O (centres undefined) | i | i | i | i | i | i | nt | nt
Fc1ccccc1N1CCN(Cc2c(F)cccc2F)CC1 | i | i | i | i | i | i | nt | nt
O=C1NC(=O)N(c2ccccc2)C(=O)/C1=C\c1ccc([N+](=O)[O-])s1 | i | i | 18µM | 40µM | nt | 5.3µM | 7.9µM | 13µM
C(=NC12CN3CN(CN(C3)C1)C2)c1cccs1 | i | nt | i | i | i | i | nt | nt
COC1CC(C)C(OC)c2cc(O)cc(c2O)NC(=O)C(C)=CC=CC(C)C(OC(N)=O)C(C)=CC(C)C1OC (centres undefined) | nt | nt | i | ? | nt | 18.9µM | ? | 12.6µM
O=C1NC(=O)N(c2ccccc2)C(=O)/C1=C\C=C\c1ccccc1 | i | i | i | ? | nt | 1.19µM | 12.6µM | ?
C=CCn1cc(C=C2C(=O)N(C)C(=O)N(C)C2=O)c2ccccc21 | i | i | i | i | nt | i | nt | nt
Cc1cc(C)cc(N2C(=O)NC(=O)/C(=C\c3cc(C)n(C)c3C)C2=O)c1 | i | i | i | i | i | i | nt | nt
O=C1NC(=O)N(c2ccc(F)cc2)C(=O)/C1=C/c1ccsc1 | i | i | i | ? | i | 6.7µM | ? | i
CCc1ccccc1N1C(=O)NC(=O)/C(=C\c2cc(C)n(C)c2C)C1=O | i | i | i | ? | i | i | nt | nt
O=C1NC(=O)N(c2ccc3c(c2)OCO3)C(=O)/C1=C\c1ccc(N2CCCCC2)o1 | i | i | i | i | i | i | nt | nt
CC1=NN(c2ccccc2)C(=O)C1/C=C1/C(=O)NC(=O)N(c2cc(C)cc(C)c2)C1=O (centres undefined) | i | i | i | i | i | i | nt | nt
Cc1cc(C=C2C(=O)NC(=O)NC2=O)c(C)n1-c1ccc2c(c1)OCO2 | i | i | i | i | i | i | nt | nt
Cc1ccc(-c2nc(CN3C(=O)CN=C(c4ccccc4)c4cc(Cl)ccc43)c(C)o2)cc1 | nt | nt | i | i | nt | nt | nt | nt
CCOC(=O)c1c(/N=C/C2C(=O)NC(=S)NC2=O)sc2c1CCC2 | i | i | i | ? | i | i | ? | ?
CC(=O)n1cc(C=C2C(=O)NC(=O)NC2=O)c2ccccc21 | i | i | i | ? | i | 4.23µM | 22.4µM | 35.5µM
CCN1C(=O)C(=Cc2cc(C)n(C3CC3)c2C)C(=O)N(CC)C1=S | i | i | i | i | i | i | nt | nt
COc1cc2c(c(OC)c1OC)-c1ccc(O)cc1[C@@H](NC(C)=O)CC2 | i | nt | i | i | nt | i | nt | nt
CCOC(=O)CSCCOc1ccc(C=C2C(=O)NC(=O)NC2=O)cc1OC | i | i | i | ? | i | 8.44µM | 15.8µM | ?
COc1ccc(CCNCc2ccncc2)cc1OC | i | i | i | i | i | i | nt | nt
CCC1(CC)COP(=O)(OCC(Cl)CCl)OC1 (centres undefined) | nt | nt | i | i | nt | i | nt | nt
Cc1cc(C)n2nc(SC(C)C(=O)N3CCC4(CC3)OCCO4)nc2n1 (centres undefined) | i | i | i | i | i | i | i | i
O=C1NC(=O)N(Cc2ccccc2)C(=O)/C1=C\c1ccco1 | i | i | i | i | i | 2.1µM | 32µM | ?
CCOc1ccccc1N1C(=O)NC(=O)/C(=C/c2ccc3c4c(cccc24)CC3)C1=O | i | i | ? | ? | i | 6.7µM | ? | ?
O=C1NC(=O)C(=Cc2csc3ccccc23)C(=O)N1 | i | i | i | 35.5µM | i | 2.12µM | 15.8µM | 31.6µM
CCOC(=O)c1c(-n2c(C)cc(C=C3C(=O)NC(=O)NC3=O)c2C)sc2c1CCCC2 | i | i | i | i | i | ? | nt | nt
O=C1NC(=O)C(=Cc2ccc(SC3CCCCC3)o2)C(=O)N1 | i | i | ? | ? | i | 0.6µM | 28µM | 40µM
COc1ccc(S(=O)(=O)N(C)C[C@H]2OCCCC[C@H](C)Oc3ccc(N(C)C)cc3C(=O)N([C@H](C)CO)C[C@@H]2C)cc1 | nt | nt | i | nt | nt | i | 11µM | ?

High-throughput results (PubChem BioAssay)
